Assay outcomes from PubChem.
BoNT-A LC inh2: blocks Botulinum neurotoxin A light chain protease | multiplex microsphere protease substrate cleavage, flow cytometry | inhibition, % at 10 µM | 0.17% of 360,000 active; also: plate controls were buffer without enzyme for full effect and enzyme alone for no effect
VHR inh abs: DUSP3 (human) phosphatase inhibition | inhibition, % at 13.3 µM | recombinant VHR phosphatase, pNPP absorbance | 0.52% of 290,000 active | P51452; in the data active = inhibition above about 50%
BoNT-F LC inh: blocks Botulinum neurotoxin F light chain protease | Multiplex microsphere protease cleavage assay, flow cytometry | inhibition, % at 10 µM | 0.22% of 360,000 active; in the data active = inhibition above about 35%, passing the limit was not always enough; inconclusive = no clear call, values can overlap the other calls; also: plate controls were buffer without enzyme for full effect and enzyme alone for no effect
Anthrax LF inh2: anthrax lethal factor protease inhibition; P15917; multiplex microsphere protease cleavage assay, LF; inhibition, % at 10 µM; 0.12% of 360,000 active; also: plate controls were buffer without enzyme for full effect and enzyme alone for no effect
Autofluor counter: compound fluorescence in toxin protease inhibitor counterscreen | AID 624483 | compound autofluorescence counterscreen, microsphere flow cytometry; hits give high values | fluorescence intensity (no concentration beside the values) | 3.1% of 360,000 active; in the data active = fluorescence intensity above about 16000; inconclusive = no clear call, values can overlap the other calls
MazEF act: MazEF (E. coli) toxin RNase activation | FAM/BHQ RNA-DNA oligo cleavage fluorescence, 5 h | activation, % at 20 µM | 0.32% of 350,000 active; in the data active = activation above about 50%
An asterisk follows results filed as active. A selection: hits, their analogues and other compounds. The true share with any hit is near 4%. Rule as the data show it, unless noted: active = inhibition above about 30%; inconclusive = no clear call, values can overlap the other calls; inactive = below that.

Results for O=C(NCCOc1ccc(Cl)cc1)c1ccc2ccccc2n1 ?
BoNT-A LC inh2: 1; VHR inh abs: 12; BoNT-F LC inh: -2; Anthrax LF inh2: 2; Autofluor counter: 4055; MazEF act: -5

What do the screens show for `CC(=O)c1cccc(NC(=O)c2onc(C)c2Cl)c1`?
BoNT-A LC inh2: 0; VHR inh abs: 11; BoNT-F LC inh: 0; Anthrax LF inh2: 2; Autofluor counter: 5061; MazEF act: 7

What do the screens show for `CCOC(=O)C1=C(C)NC2=C(C(=O)CC(C)(C)C2)C1c1cccc(C)n1` (stereo not given)?
BoNT-A LC inh2: -1; VHR inh abs: 10; BoNT-F LC inh: -2; Anthrax LF inh2: -1; Autofluor counter: 20812*; MazEF act: 1

What do the screens show for `O=C(NCc1cccc(Cl)c1)c1cccnc1`?
BoNT-A LC inh2: inconclusive; VHR inh abs: 0; BoNT-F LC inh: -9; Anthrax LF inh2: -2; Autofluor counter: 18154*; MazEF act: -6

Results for NC(=O)Cn1nnc(-c2ccc(C(F)(F)F)cc2)n1 ?
BoNT-A LC inh2: inconclusive; VHR inh abs: 2; BoNT-F LC inh: -10; Anthrax LF inh2: -2; Autofluor counter: 21710*; MazEF act: 3

What do the screens show for `CCc1ccc(NC(=O)CN2CCCN(S(=O)(=O)c3ccc(F)cc3)CC2)cc1`?
BoNT-A LC inh2: 0; VHR inh abs: 26; BoNT-F LC inh: 2; Anthrax LF inh2: 0; Autofluor counter: 5793; MazEF act: 2

How did Cc1ccc(NC(=O)CN2CCCCCC2)c(Br)c1 do in these assays?
BoNT-A LC inh2: -3; VHR inh abs: 4; BoNT-F LC inh: -4; Anthrax LF inh2: -2; Autofluor counter: 24257*; MazEF act: 3

Results for Oc1[nH]c2ccccc2c1N=Nc1cccc(Cl)c1 ?
BoNT-A LC inh2: 4; VHR inh abs: 17; BoNT-F LC inh: -18; Anthrax LF inh2: 2; Autofluor counter: 3507; MazEF act: 362*

What do the screens show for `COc1ccc(/C=C2/SC(=S)N(CCC(=O)O)C2=O)cc1`?
BoNT-A LC inh2: -2; VHR inh abs: 8; BoNT-F LC inh: -1; Anthrax LF inh2: -2; Autofluor counter: 21113*; MazEF act: -1

Results for COc1ccc(-c2cnn3c(N)c(S(=O)(=O)C(C)(C)C)cnc23)cc1 ?
BoNT-A LC inh2: inconclusive; VHR inh abs: 25; BoNT-F LC inh: 0; Anthrax LF inh2: -10; Autofluor counter: 21645*; MazEF act: -2

How did O=C(OCc1ccccc1)C1CCCN1C(=O)c1ccccc1[N+](=O)[O-] (stereo not given) do in these assays?
BoNT-A LC inh2: inconclusive; VHR inh abs: 22; BoNT-F LC inh: 1; Anthrax LF inh2: -1; Autofluor counter: 20292*; MazEF act: -5

How did N#Cc1c(C(F)(F)F)cc(=O)[nH]c1SCC(=O)O do in these assays?
BoNT-A LC inh2: 0; VHR inh abs: 13; BoNT-F LC inh: -7; Anthrax LF inh2: -1; Autofluor counter: 4705; MazEF act: -8

How did O=C(CCn1nnc2ccccc2c1=O)NCC1CCC(C(=O)O)CC1 (stereo not given) do in these assays?
BoNT-A LC inh2: -3; VHR inh abs: 1; BoNT-F LC inh: -1; Anthrax LF inh2: -3; Autofluor counter: 24413*; MazEF act: 2

How did CC(=O)c1ccc(N2CCN(C(=O)Cc3cccs3)CC2)cc1 do in these assays?
BoNT-A LC inh2: 1; VHR inh abs: 14; BoNT-F LC inh: -1; Anthrax LF inh2: 0; Autofluor counter: 4026; MazEF act: 8

How did CN(C)c1ccc(/C=C2\N=C(c3ccc(Cl)c([N+](=O)[O-])c3)NC2=O)cc1 do in these assays?
BoNT-A LC inh2: 7; VHR inh abs: 22; BoNT-F LC inh: -7; Anthrax LF inh2: 0; Autofluor counter: 3777; MazEF act: 11

What do the screens show for `Cc1nc2nc3c(cn2n1)C(=O)CCC3`?
BoNT-A LC inh2: -2; VHR inh abs: -15; BoNT-F LC inh: -3; Anthrax LF inh2: -2; Autofluor counter: 21199*; MazEF act: 2

What do the screens show for `CCc1nc(Nc2ccc3c(c2)OCO3)c2oc3ccccc3c2n1`?
BoNT-A LC inh2: 1; VHR inh abs: 14; BoNT-F LC inh: -13; Anthrax LF inh2: 1; Autofluor counter: 9382; MazEF act: -1

What do the screens show for `CS(=O)(=O)Nc1cccc(C2=NN(S(=O)(=O)c3ccccc3)C(c3ccco3)C2)c1` (stereo not given)?
BoNT-A LC inh2: -1; VHR inh abs: 14; BoNT-F LC inh: -7; Anthrax LF inh2: -1; Autofluor counter: 2700; MazEF act: -2

What do the screens show for `O=C(CSc1nc(N2CCOCC2)nc(N2CCOCC2)n1)Nc1ccc([N+](=O)[O-])cc1`?
BoNT-A LC inh2: 0; VHR inh abs: -3; BoNT-F LC inh: -4; Anthrax LF inh2: 2; Autofluor counter: 4324; MazEF act: 8
